The panel holds about 83,000 compounds, 20% with a hit somewhere; the sample as a whole holds those more often.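 Compound tested at a single concentration for 48 hours in 96-well plates; a percent growth value below 10 was scored as active.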 Values without a mark were called inactive. The source made the active and inactive calls.

The text below walks through data of PubChem BioAssay (NCI).

The test has as its system HOP-92 NSCLC. In words: NCI-60 one-dose screen, 48 h (100 = growth as untreated, 0 = no growth, -100 = all killed). Particulars: 10 µM unless noted.
For `Cc1ccc(NC(=O)CN2CCN(c3ncnc4c3cnn4-c3ccccc3)CC2)cc1`, the growth is 90.9%.
For the molecule `COc1cc(OC)cc(C(=O)Nc2cccc(-c3cn(-c4ccc(S(N)(=O)=O)cc4)nn3)c2)c1`, the growth was 24.2%.
Regarding `CCN(CC)c1ccc(/C=N/Nc2nc(-c3ccc(Br)cc3)cs2)c(O)c1`, the growth is 104%.
For `C#C[C@]1(O)CC[C@H]2[C@@H]3CC=C4c5sc(-c6ccc(O)c(O)c6)nc5CC[C@]4(C)[C@H]3CC[C@@]21C`, the growth is -53.8% (active).
Consider `Cc1ccc(NCC(=O)Cn2cc(COc3ccc(C=Nc4cnc5ccccc5c4)cc3)nn2)cc1`, for which the growth was 116%.
Under `CN(C)CCOc1ccc(C(=O)C2[C@H](c3ccc(Cl)cc3)[C@@H](c3ccccc3)NC23C(=O)Nc2ccccc23)cc1` (some centres undefined) stands 21.4%; under `CC(C)CSc1nc(NCCc2c[nH]c3ccccc23)c(C#N)c(-c2ccccc2)n1`, 61.7%; under `COc1cc(-c2cc(-c3cccc(OCC(=O)O)c3)[nH]c(=O)c2C#N)cc(OC)c1OC`, 85.4%.
`COc1ccc(C(SCCNCc2cc(N(C)C)ccn2)(c2ccccc2)c2ccccc2)cc1`: the growth was -16.5% (active).
On to `Cn1cc(-c2cc(N)n3nc(-c4cn(C)c5ccccc45)cc3n2)c2cc(Br)ccc21`, for which the growth is -59% (active).
As for `CC1(C)CC[C@]2(C(=O)O)CC[C@]3(C)C(=CCC4[C@@]5(C)C[C@@H](O)[C@@H]6OC(c7ccco7)OC[C@@]6(C)C5CC[C@]43C)C2C1` (some centres undefined), the figure is -1.27% (active).
Regarding `C#CCOc1ccc(/C=N/Nc2nc(-c3ccc(Cl)cc3)cs2)cc1OC`, the growth is 48.8%.
Consider `CCCCCCCCOc1cccc(S(=O)(=O)Nc2ccc(C)cc2C(=O)O)c1`, for which the growth is 80.1%.
As for `Nc1nnc(-c2c[nH]c3ccc(Br)cc23)c(-c2c[nH]c3ncc(Br)cc23)n1`, the figure is 21.5%.
Turning to `O=C(c1ccccc1)c1ccc2nc(-c3ccc(F)cc3)[nH]c2c1`, the growth is 90.5%.
With `Cn1cc(-c2cc(N)n3nc(-c4cn(C)c5ccc(Cl)cc45)cc3n2)c2ccccc21`, the growth was 133%.
As for `O=C(CSc1nc2ccccc2c(=O)[nH]1)NCCN1CCCCC1`, the figure is 101%; as for `CCOC(=O)C1=C(N)N(c2ccccc2)C2=C(C(=O)CC(C)(C)C2)C1c1ccccc1Cl` (centres undefined), 68.9%; as for `Cc1ccc(-c2nc(C#N)c(S(=O)(=O)N3CCN(S(=O)(=O)c4ccc(Cl)cc4)CC3)o2)cc1`, 94.6%.
Under `CC1(C)CC[C@]2(C(=O)O)CC[C@]3(C)C(=CCC4[C@@]5(C)C[C@@H](O)[C@@H]6OC(c7ccc(F)cc7)OC[C@@]6(C)C5CC[C@]43C)C2C1` (some centres undefined) stands 1.62% (active); under `C=C1CC[C@@H]2[C@]3(C)COC(c4ccccc4)O[C@@H]3CC[C@@]2(C)[C@@H]1C/C=C1/C(=O)OCC1OC(C)=O` (some centres undefined), -36.3% (active).
For `Cc1cccc(Nc2nc3ccccc3nc2/C=C/c2ccc(F)cc2)c1`, the growth was 84.5%.
Consider `C=C1CC[C@@H]2[C@]3(C)COC(c4cn[nH]c4-c4ccc(C)cc4)O[C@@H]3CC[C@@]2(C)[C@@H]1C/C=C1/C(=O)OCC1O` (some centres undefined), for which the growth was -9.12% (active).
For the molecule `CC1(C)CC[C@]2(C(=O)O)CC[C@]3(C)C(=CCC4[C@@]5(C)C[C@@H](O)[C@@H]6OC(c7ccccc7Br)OC[C@@]6(C)C5CC[C@]43C)C2C1` (some centres undefined), the growth was -1.51% (active).
